{"source": "PubChem BioAssay (NCATS)", "key": {"[1]": {"assay": "Counterscreen for APE1 Inhibitors: Fluorescent Dye Displacement Validation Assay (AID 1707)", "in_short": "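Thiazole Orange displacement from dsDNA: 250 nM ThO with 50 nM TAMRA-labelled abasic-site (tetrahydrofuran) duplex in 50 mM Tris-HCl pH7.5, 50mM NaCl, 2 mM MgCl2, 0.01% Tween-20. Loss of endpoint fluorescence (ex 480 nm, em 540 nm) flags DNA binders.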"}, "[2]": {"molecular_target": "Endonuclease 4 (Escherichia coli (strain K12)) (UniProt P0A6C1)", "assay": "Counterscreen for APE1 Inhibitors: qHTS Validation Assay for Inhibitors of Endonuclease IV (AID 1708)", "in_short": "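E. coli EndoIV at 2 nM final, preincubated 15 min at room temperature with compound, then 50 nM TAMRA/BHQ-2 THF abasic-site duplex added. Buffer: 50 mM Tris-HCl pH 7.5, 50 mM NaCl, 2 mM MgCl2, 1 mM DTT, 0.01% Tween-20. Kinetic fluorescence increase, third minus first read.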"}, "[3]": {"assay": "qHTS for differential inhibitors of proliferation of Plasmodium falciparum line 7G8 (AID 1815);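 note: potency is the fitted concentration of half-maximal effect; parasite growth measured after three days of incubation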"}, "[4]": {"assay": "qHTS for differential inhibitors of proliferation of Plasmodium falciparum line GB4 (AID 1816);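 note: potency is the fitted concentration of half-maximal effect; parasite growth measured after 72 h incubation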", "details": "Potency: Plasmodium falciparum GB4 proliferation inhibition"}, "[5]": {"assay": "qHTS for differential inhibitors of proliferation of Plasmodium falciparum line 3D7 (AID 1876); note: potency is the fitted concentration of half-maximal effect"}, "[6]": {"assay": "qHTS for differential inhibitors of proliferation of Plasmodium falciparum line W2 (AID 1883);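 note: potency is the fitted concentration of half-maximal effect; parasites grown with compound for 72 h before lysis and staining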", "details": "Potency: Plasmodium falciparum W2 proliferation inhibition"}, "[7]": {"molecular_target": "Ferritin light chain (Equus caballus) (UniProt P02791)", "sequence (P02791 2-175 limits assumed)": "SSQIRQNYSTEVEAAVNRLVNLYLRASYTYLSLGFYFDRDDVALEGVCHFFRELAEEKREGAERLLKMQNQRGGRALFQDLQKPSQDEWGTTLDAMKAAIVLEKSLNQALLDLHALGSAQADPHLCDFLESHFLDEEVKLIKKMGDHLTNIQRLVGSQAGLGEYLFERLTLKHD", "assay": "qHTS Validation Assay for Identification of Novel General Anesthetics (AID 2323); note: series mostly up to about 77 µM", "in_short": "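Competitive displacement of the profluorescent anesthetic 1-AMA (50% saturated, PBS) from 10 uM apoferritin, 10 min, room temperature. Activity is normalized 380/535 nm fluorescence; concentration-response fitted with a four-parameter Hill equation.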"}, "[8]": {"molecular_target": "ATP-dependent DNA helicase Q1 (Homo sapiens) (UniProt P46063)", "assay": "qHTS Validation Assay for Inhibitors of RecQ-Like Dna Helicase 1 (RECQ1) (AID 2353)", "in_short": "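50 nM RECQ1T1 preincubated 15 min with compound in Tris pH 8.0 buffer with MgCl2, DTT, Tween-20 and 2.5 ug/ml poly(dI-dC); started with 200 nM TAMRA/BHQ-2 forked duplex and 2 mM ATP. Unwinding read as fluorescence (525/598 nm), two reads 2 h apart.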"}, "[9]": {"molecular_target": "RecQ-like DNA helicase BLM (Homo sapiens) (UniProt P54132)", "sequence (P54132 whole entry, looked up)": "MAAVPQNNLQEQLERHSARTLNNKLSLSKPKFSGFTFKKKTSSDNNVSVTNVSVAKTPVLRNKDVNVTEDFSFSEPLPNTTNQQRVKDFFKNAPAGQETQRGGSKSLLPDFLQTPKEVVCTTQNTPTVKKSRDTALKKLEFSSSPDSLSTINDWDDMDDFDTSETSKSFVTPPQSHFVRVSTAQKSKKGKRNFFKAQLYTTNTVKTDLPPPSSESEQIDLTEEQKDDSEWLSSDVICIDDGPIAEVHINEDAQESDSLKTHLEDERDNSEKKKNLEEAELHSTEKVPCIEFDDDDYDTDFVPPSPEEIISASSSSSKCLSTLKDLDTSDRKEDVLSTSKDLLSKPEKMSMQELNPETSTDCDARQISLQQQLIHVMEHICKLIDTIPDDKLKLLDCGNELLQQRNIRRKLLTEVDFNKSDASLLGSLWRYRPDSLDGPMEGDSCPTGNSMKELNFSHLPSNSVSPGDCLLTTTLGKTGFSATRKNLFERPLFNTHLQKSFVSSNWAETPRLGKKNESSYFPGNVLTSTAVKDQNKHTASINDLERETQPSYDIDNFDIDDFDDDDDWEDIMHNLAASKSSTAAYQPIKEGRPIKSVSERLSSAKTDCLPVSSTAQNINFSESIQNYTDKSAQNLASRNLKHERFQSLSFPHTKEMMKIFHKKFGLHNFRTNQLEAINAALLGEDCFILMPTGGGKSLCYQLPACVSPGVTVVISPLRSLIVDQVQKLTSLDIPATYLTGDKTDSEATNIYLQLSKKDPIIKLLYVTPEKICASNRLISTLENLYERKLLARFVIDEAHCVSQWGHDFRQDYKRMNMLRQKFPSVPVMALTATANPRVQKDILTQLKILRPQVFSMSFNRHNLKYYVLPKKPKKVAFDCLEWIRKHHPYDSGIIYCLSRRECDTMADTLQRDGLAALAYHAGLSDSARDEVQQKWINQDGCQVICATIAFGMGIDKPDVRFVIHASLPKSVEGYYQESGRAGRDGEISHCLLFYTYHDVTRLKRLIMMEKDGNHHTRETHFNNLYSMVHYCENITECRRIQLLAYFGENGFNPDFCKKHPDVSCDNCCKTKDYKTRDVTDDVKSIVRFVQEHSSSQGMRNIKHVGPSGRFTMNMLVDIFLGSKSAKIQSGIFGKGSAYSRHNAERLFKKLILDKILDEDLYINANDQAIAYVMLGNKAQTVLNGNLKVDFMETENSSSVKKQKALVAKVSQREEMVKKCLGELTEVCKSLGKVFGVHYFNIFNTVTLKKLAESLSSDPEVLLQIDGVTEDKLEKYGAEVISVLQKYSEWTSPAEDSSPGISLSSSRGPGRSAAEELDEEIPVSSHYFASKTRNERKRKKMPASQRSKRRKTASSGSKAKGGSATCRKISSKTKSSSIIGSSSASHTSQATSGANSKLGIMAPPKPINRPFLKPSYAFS", "assay": "qHTS Validation Assay for Inhibitors of Bloom's syndrome helicase (BLM) (AID 2364)", "in_short": "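50 nM BLM preincubated 15 min at room temperature with compound in pH 8.0 Tris buffer containing 2.5 ug/ml poly(dI-dC); started with 200 nM TAMRA/BHQ-2 forked duplex and 2 mM ATP (final). Unwinding read as TAMRA fluorescence increase, two reads 2 h apart.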"}, "[10]": {"assay": "Validation screen for small molecules that induce DNA re-replication in MCF 10A normal breast cells (AID 463097); note: nearly all actives have a fitted effect of over 60% in size", "in_short": "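Read-out is Hoechst total nuclear intensity by fluorescence scanning imager, flagging increased high-DNA-content nuclei. Compounds were incubated with MCF 10A cells for 48 hr (37 C, 5% CO2) before 40 min staining.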"}, "[11]": {"assay": "Quantitative high throughput screen for delayed death inhibitors of the malarial parasite plastid, 48 hour incubation (AID 488752); note: nearly all actives have a fitted effect of over 65% in size", "in_short": "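Erythrocytes infected with firefly luciferase-expressing P. falciparum (2% hematocrit, 0.1% parasitemia) cultured with compound for 48 h at 37 C, 5% CO2, in RPMI 1640/0.5% Albumax. Growth inhibition read as loss of luminescence.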"}, "[12]": {"molecular_target": "M-phase phosphoprotein 8 (Homo sapiens) (UniProt Q99549)", "sequence (Q99549 whole entry, looked up)": "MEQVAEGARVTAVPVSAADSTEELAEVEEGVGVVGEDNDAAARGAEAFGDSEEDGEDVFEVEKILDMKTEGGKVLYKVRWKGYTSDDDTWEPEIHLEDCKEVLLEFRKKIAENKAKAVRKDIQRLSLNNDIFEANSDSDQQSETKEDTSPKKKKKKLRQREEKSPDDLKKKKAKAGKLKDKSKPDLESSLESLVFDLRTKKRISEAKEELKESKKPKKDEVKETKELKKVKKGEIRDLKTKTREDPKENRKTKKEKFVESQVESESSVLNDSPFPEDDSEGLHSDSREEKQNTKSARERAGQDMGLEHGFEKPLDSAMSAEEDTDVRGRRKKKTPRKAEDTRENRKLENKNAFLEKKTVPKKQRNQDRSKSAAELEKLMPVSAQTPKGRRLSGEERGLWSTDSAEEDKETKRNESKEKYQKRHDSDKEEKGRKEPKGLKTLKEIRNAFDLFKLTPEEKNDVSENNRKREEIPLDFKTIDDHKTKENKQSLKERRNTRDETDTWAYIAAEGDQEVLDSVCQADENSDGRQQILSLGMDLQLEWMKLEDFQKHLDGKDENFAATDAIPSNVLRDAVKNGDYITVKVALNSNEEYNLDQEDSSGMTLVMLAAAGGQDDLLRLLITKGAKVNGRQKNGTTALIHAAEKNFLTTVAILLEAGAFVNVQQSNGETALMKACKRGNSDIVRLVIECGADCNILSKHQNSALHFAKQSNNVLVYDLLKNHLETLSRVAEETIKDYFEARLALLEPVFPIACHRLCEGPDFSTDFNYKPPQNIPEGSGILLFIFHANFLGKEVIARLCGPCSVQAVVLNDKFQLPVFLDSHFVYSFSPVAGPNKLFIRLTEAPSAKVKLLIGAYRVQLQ", "assay": "qHTS Validation Assay for Inhibitors for MPP8 Chromodomain Interactions with Methylated Histone Tails (AID 488949);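 note: AlphaScreen signal from MPP8 chromodomain bound to biotinylated H3K9me3 peptide; top concentration of the series differs between compounds; nearly all actives have a fitted effect of over 55% in size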", "in_short": "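AlphaScreen proximity signal from streptavidin donor and Ni-chelate acceptor beads (10 ug/mL each) reported binding of MPP8 to trimethyl-K9 H3(1-18) peptide, both at 50 nM. The complex formed 30 min before a 30 min compound exposure at room temperature, in PBS pH 7.4.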"}, "[13]": {"molecular_target": "Transient receptor potential cation channel subfamily V member 1 (Homo sapiens) (UniProt Q8NER1)", "sequence (Q8NER1 whole entry, looked up)": "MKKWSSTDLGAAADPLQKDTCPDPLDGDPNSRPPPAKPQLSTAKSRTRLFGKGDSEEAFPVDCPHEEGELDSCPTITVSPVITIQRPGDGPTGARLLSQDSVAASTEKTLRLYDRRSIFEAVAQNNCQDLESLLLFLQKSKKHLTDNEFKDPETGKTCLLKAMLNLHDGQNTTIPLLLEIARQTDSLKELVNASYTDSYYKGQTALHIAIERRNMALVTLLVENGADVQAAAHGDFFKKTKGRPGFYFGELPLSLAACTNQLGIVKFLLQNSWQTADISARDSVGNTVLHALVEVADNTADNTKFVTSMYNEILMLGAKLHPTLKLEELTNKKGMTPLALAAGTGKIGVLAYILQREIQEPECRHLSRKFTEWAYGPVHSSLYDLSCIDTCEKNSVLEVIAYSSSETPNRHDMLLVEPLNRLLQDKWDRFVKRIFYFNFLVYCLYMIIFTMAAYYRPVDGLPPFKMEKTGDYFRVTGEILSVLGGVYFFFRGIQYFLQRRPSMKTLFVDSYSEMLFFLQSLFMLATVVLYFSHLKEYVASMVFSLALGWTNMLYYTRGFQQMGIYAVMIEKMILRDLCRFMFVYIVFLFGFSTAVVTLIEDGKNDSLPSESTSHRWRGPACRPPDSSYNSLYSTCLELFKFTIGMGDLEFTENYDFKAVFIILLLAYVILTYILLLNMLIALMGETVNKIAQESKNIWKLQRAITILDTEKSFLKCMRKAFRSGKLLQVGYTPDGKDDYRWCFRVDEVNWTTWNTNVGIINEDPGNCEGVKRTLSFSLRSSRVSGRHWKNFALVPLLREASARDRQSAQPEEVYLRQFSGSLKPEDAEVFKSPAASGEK", "assay": "HTS Assay for Compounds that Act as Enhancers of the Vanilloid Receptor 1 (AID 488979)", "in_short": "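TRPV1 cells loaded with Fluo-8 calcium dye; compound added and Ca2+ signal (ex 480/em 520 nm) followed 3 min, then capsaicin at EC20 added and read 2 more min to detect enhancement.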"}, "[14]": {"molecular_target": "Thyrotropin receptor (Homo sapiens) (UniProt P16473)", "sequence (P16473 whole entry, looked up)": "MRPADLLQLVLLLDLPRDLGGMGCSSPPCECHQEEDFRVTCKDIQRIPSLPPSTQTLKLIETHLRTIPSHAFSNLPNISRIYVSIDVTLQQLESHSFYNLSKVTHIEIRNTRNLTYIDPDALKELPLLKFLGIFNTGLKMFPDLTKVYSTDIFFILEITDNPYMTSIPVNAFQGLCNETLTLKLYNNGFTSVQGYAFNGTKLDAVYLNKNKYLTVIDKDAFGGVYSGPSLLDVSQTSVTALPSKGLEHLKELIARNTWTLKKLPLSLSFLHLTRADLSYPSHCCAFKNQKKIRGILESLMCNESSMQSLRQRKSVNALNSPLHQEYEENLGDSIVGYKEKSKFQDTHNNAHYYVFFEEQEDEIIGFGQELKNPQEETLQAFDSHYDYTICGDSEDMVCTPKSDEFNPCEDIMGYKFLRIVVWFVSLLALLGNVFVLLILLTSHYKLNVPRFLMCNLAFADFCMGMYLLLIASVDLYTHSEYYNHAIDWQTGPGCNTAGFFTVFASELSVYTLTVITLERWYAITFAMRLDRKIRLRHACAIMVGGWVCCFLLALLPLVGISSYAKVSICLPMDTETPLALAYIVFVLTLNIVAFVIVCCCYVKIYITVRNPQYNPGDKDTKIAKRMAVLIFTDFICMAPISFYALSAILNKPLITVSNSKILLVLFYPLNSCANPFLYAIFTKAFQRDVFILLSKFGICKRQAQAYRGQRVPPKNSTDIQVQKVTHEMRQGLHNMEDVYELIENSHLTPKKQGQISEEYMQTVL", "assay": "qHTS Assay for Antagonists of the Thyroid Stimulating Hormone Receptor (AID 488980); note: series mostly up to about 58 µM", "in_short": "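Inhibition of cAMP raised by EC80 TSH (4 nM final) was read by HTRF, with lysate cAMP competing against cAMP-d2 for cryptate antibody after 30 min at room temperature. The cells were transfected HEK293 held in phosphodiesterase inhibitor RO 20-1724 at 70 uM.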"}, "[15]": {"molecular_target": "Thyrotropin-releasing hormone receptor (Homo sapiens) (UniProt P34981)", "sequence (P34981 whole entry, looked up)": "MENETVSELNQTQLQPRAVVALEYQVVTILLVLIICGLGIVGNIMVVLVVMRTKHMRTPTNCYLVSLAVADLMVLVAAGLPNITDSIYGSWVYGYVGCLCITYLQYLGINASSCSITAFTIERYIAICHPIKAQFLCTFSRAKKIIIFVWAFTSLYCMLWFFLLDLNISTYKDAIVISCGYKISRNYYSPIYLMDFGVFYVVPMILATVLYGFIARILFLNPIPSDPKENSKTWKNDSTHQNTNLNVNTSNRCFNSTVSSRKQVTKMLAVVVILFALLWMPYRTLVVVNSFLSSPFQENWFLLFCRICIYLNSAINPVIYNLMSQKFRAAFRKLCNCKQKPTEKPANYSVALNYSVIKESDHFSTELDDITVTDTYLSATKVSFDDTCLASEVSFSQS", "assay": "qHTS for Small Molecule Agonists and Allosteric Enhancers of Human TRH Receptor: Validation Screen for Agonists (AID 493127;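 active = calcium activation more than 3 SD above the typical response in the agonist read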)", "details": "TRH receptor agonist cell assay; at 2 µM; hits give high values", "in_short": "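TRHR cells loaded with fluo-8 calcium dye; FDSS kinetic fluorescence (Ex 480/Em 530) read at 1 s/cycle after 23 nL compound addition. Agonist-mode calcium response recorded before the 10 nM TRH (EC20) addition.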"}, "[16]": {"molecular_target": "Galactokinase (Homo sapiens) (UniProt P51570)", "sequence (P51570 whole entry, looked up)": "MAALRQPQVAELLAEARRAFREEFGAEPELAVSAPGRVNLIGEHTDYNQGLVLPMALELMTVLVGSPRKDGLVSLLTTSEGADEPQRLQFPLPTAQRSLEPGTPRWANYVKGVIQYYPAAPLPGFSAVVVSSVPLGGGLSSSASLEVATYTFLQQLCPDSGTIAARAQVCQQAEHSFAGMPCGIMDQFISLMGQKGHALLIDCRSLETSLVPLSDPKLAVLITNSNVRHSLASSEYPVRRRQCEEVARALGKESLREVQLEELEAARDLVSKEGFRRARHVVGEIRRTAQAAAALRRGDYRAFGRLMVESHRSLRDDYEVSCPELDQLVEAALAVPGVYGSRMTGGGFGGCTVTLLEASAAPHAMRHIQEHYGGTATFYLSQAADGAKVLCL", "assay": "qHTS Validation Assay for Inhibitors of Human Galactokinase (GALK) (AID 493189)", "in_short": "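Inhibition was measured as remaining ATP, detected by luciferase luminescence after a 1 h room-temperature reaction. Final conditions: 5 nM GALK, 100 uM galactose, 35 uM ATP, pH 8.0 HEPES buffer.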"}, "[17]": {"assay": "Validation screen for small molecules that induce DNA re-replication in SW480 colon adenocarcinoma cells (AID 504364)", "in_short": "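SW480 cells (250/well) exposed 48 h at 37 C, 5% CO2, then Hoechst-stained 40 min. Nuclear DNA content imaged by fluorescence scanning (405 nm excitation, 500-530 nm emission); re-replication scored as increased nuclei with elevated intensity.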"}, "[18]": {"molecular_target": "Voltage-gated inwardly rectifying potassium channel KCNH2 (Homo sapiens) (UniProt Q12809)", "assay": "qHTS Assay for Small Molecule Inhibitors of the Human hERG Channel Activity (AID 588834);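 note: potency is the fitted concentration of half-maximal effect; lower thallium flux fluorescence means stronger hERG block; nearly all actives have a fitted effect of over 50% in size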", "in_short": "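Kinetic FDSS fluorescence; U2OS + hERG BacMam (~100 virus particles/cell); FluxOR Tl+ flux; ~10 min cpd; AC50 (Hill).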"}}, "note": "A number with no mark means an inactive call. Inconclusive results are not listed. Where a call stands in place of a potency, no number is given. Calls of active or inactive are those of the source. Unless noted, calls come from the whole dose curve; as a rule, active = well fitted curve in the direction sought with a large enough effect; inconclusive = small, poorly fitted or top-dose-only effect, or another doubt; inactive = no such curve, though single readings can be large; an effect the other way counts as inactive or inconclusive.", "data": [{"smiles": "CCCCN1CCC(COC(=O)c2cc(Cl)c(N)c3c2OCCO3)CC1", "values": [{"measurement": "outcome", "setting": "[1]", "value": "inactive"}, {"measurement": "Potency", "setting": "[2]", "value": "inactive"}, {"measurement": "Potency", "setting": "[3]", "value": "10 µM (active)"}, {"measurement": "Potency", "setting": "[4]", "value": "12.6 µM (active)"}, {"measurement": "Potency", "setting": "[5]", "value": "8.91 µM (active)"}, {"measurement": "Potency", "setting": "[6]", "value": "7.08 µM (active)"}, {"measurement": "outcome", "setting": "[7]", "value": "inactive"}, {"measurement": "outcome", "setting": "[8]", "value": "inactive"}, {"measurement": "Potency", "setting": "[9]", "value": "inactive"}, {"measurement": "Potency", "setting": "[10]", "value": "inactive"}, {"measurement": "Potency", "setting": "[11]", "value": "inactive"}, {"measurement": "Potency", "setting": "[12]", "value": "inactive"}, {"measurement": "outcome", "setting": "[13]", "value": "inactive"}, {"measurement": "outcome", "setting": "[14]", "value": "inactive"}, {"measurement": "activation", "setting": "[15]", "value": 1.19, "unit": "%"}, {"measurement": "outcome", "setting": "[16]", "value": "inactive"}, {"measurement": "Potency", "setting": "[17]", "value": "inactive"}, {"measurement": "Potency", "setting": "[18]", "value": "2.24 µM (active)"}]}]}
